Test results taken from PubChem BioAssay (NCATS).
Values joined by “and” are separate entries in the source; they are usually repeats but may differ in a detail not shown here. Equal entries are not always repeated. Inconclusive results are not listed. A structure can be active in one record and inactive in another. Active and inactive are the calls of the source. Unless noted, the call rests on the fitted dose curve; in most records, active means well fitted curve in the direction sought with a large enough effect; inconclusive means small, poorly fitted or top-dose-only effect, or another doubt; inactive means no such curve, though single readings can be large; an effect the other way counts as inactive or inconclusive.

Columns and labels:
[1] = system: CASKI; test: Primary qHTS to identify gynecologic anti-cancer compounds using libraries of approved drugs and bioactive compounds (AID 1345084); settings: Gynecologic cancer cell panel viability, ATPlite luminescence, 48 h; series mostly up to 57.5 µM; further: nearly all actives have a fitted effect of over 55% in size; further: potency means the concentration at half of the fitted maximal effect
How it was run: (§1)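 Measured: luminescence after ATPlite addition (15 min, RT). Exposure: 48 h, 37 C, 5% CO2.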

[2] = system: Es-2; test: as above; settings: Gynecologic cancer cell panel viability, ATPlite luminescence, 48 h; series mostly up to 57.5 µM
How it was run: as §1

[3] = system: HeLa; test: as above; settings: Gynecologic cancer cell panel viability, ATPlite luminescence, 48 h; series mostly up to 57.5 µM
How it was run: as §1

[4] = system: Hek293T; test: as above; settings: Gynecologic cancer cell panel viability, ATPlite luminescence, 48 h, control line for the selectivity index; series mostly up to 57.5 µM
How it was run: as §1

[5] = system: JEG-3; test: as above; settings: Gynecologic cancer cell panel viability, ATPlite luminescence, 48 h; series mostly up to 57.5 µM
How it was run: as §1

[6] = system: SKOV3; test: as above; settings: Gynecologic cancer cell panel viability, ATPlite luminescence, 48 h; series mostly up to 57.5 µM
How it was run: as §1

[7] = qHTS assay to identify inhibitors of the type 1 interferon - major histocompatibility complex class I in skeletal muscle: Counter screen cell viability and HiBit confirmation (AID 1347412); settings: iHSKM muscle cells + IFN-b, HiBiT or CellTiter-Glo, 24 h; for Potency: HiBiT; for activity change, negative = inhibition: Viability, at 45.9 µM (top of the series); further: potency means the concentration at half of the fitted maximal effect; on activity change, negative = inhibition: on the % scale 0 is the no-effect control and ±100 the full control effect; on all read-outs here: nearly all actives have a fitted effect of over 60% in size
How it was run: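 HLA-B*08:01–HiBiT knock-in immortalized human myoblasts (C25cl48) stimulated with 4.0 ng/ml human IFN-beta and dosed with compound in a 12-point 1:3 titration (top final 46 uM). After 24 hrs at 37 C, HiBiT lytic luminescence or CellTiter Glo ATP read out.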

[8] = system: OV90; test: Primary qHTS to identify gynecologic anti-cancer compounds using libraries of approved drugs and bioactive compounds (AID 1345084); settings: Gynecologic cancer cell panel viability, ATPlite luminescence, 48 h; series mostly up to 57.5 µM; further: nearly all actives have a fitted effect of over 55% in size; further: potency means the concentration at half of the fitted maximal effect
How it was run: as §1

[9] = system: PA-1; test: as above; settings: Gynecologic cancer cell panel viability, ATPlite luminescence, 48 h; series mostly up to 57.5 µM
How it was run: as §1

[10] = system: Tov-21-G; test: as above; settings: Gynecologic cancer cell panel viability, ATPlite luminescence, 48 h; series mostly up to 57.5 µM
How it was run: as §1

[11] = system: Tov112D; test: as above; settings: Gynecologic cancer cell panel viability, ATPlite luminescence, 48 h; series mostly up to 57.5 µM
How it was run: as §1

[12] = Drug repurposing screens with cells derived from glioblastoma tumor samples (AID 1345199); settings: GBM patient neurospheres viability, ATP luminescence, 48 h; further: nearly all actives have a fitted effect of over 40% in size; further: potency means the concentration at half of the fitted maximal effect; on activity, negative = cell killing: on the % scale 0 is the no-effect control and ±100 the full control effect
How it was run: (§2)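 Primary testing used CD133+ neurospheres from four GBM patients, seven concentrations, 48 h exposure and ATP-based viability; confirmation added three slower-growing patient lines.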

[13] = system: astro; test: as above; settings: viability, ATP luminescence, 48 h; series mostly up to 45.9 µM
How it was run: as §2

[14] = target: Nuclear receptor subfamily 1 group I member 2 (Rattus norvegicus) (UniProt Q9R1A7); test: qHTS assay for small molecule activators of the rat pregnane X receptor (rPXR) signaling pathway (AID 651751; call rule not given here; further: 0% is about no effect); settings: rPXR reporter cells, luciferase (One-Glo), 24 h
[15] = qHTS assay for small molecule activators of the human pregnane X receptor (PXR) signaling pathway (AID 720659; call rule not given here; further: 0% is about no effect)
[16] = at 45.9 µM (top of the series), tumour line B
[17] = at 45.9 µM (top of the series), tumour line D
[18] = at 46.1 µM (top of the series), tumour line C
[19] = at 46 µM (top of the series), tumour line A

Sequence of Nuclear receptor subfamily 1 group I member 2 (Rattus norvegicus) (Q9R1A7 whole entry, looked up): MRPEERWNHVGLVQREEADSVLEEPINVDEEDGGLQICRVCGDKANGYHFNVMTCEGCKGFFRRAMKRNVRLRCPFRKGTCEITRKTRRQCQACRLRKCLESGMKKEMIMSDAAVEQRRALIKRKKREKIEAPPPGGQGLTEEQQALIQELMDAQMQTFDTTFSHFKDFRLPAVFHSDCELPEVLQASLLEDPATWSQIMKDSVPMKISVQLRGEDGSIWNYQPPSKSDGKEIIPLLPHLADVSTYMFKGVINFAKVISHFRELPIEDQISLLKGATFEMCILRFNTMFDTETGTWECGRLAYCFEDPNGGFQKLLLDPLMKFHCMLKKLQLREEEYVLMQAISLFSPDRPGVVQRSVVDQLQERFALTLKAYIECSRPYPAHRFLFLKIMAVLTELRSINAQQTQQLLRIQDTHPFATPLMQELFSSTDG

COc1cc(Nc2ncc(F)c(Nc3ccc4c(n3)NC(=O)C(C)(C)O4)n2)cc(OC)c1OC
active: Potency [1] 11.2 µM | Potency [3] 31.6 µM | Potency [6] 15.8 µM | Potency [7] 1.25 µM
inactive: Potency [2] | Potency [4] | Potency [5] | activity change, negative = inhibition [7] -9.37%

O=C1NCC2(CCN(CCc3ccccc3)CC2)O1
inactive: Potency [1] | Potency [2] | Potency [3] | Potency [4] | Potency [5] | Potency [8] | Potency [9] | Potency [6] | Potency [10] | Potency [11] | activity, negative = cell killing [12, 16] -4.5% | activity, negative = cell killing [12, 17] -9.33% | activity, negative = cell killing [12, 18] -12.7% | Potency [13]

COC(=O)[C@@H]1[C@H]2C[C@H]3c4[nH]c5ccccc5c4CCN3C[C@@H]2CC[C@@H]1O
inactive: Potency [1] | Potency [2] | Potency [3] | Potency [4] | Potency [5] | Potency [8] | Potency [9] | Potency [6] | Potency [10] | Potency [11] | activity, negative = cell killing [12, 16] 3.23% | activity, negative = cell killing [12, 17] 3.82% | activity, negative = cell killing [12, 18] -7.31% | Potency [13]

CCCNC(=O)NS(=O)(=O)c1ccc(Cl)cc1
inactive: Potency [1] | Potency [2] | Potency [3] | Potency [4] | Potency [5] | Potency [8] | Potency [9] | Potency [6] | Potency [10] | Potency [11] | activity, negative = cell killing [12, 16] -7.96% | activity, negative = cell killing [12, 17] 5.01% | activity, negative = cell killing [12, 19] -11.4% | activity, negative = cell killing [12, 18] -13.2% | Potency [13] | max response [14] -5.97% and -1.04% | outcome [15]

O=C(NCc1ccccc1)c1csc(Nc2ccncn2)n1
active: Potency [7] 9.91 µM
inactive: Potency [1] | Potency [2] | Potency [3] | Potency [4] | Potency [5] | Potency [8] | Potency [9] | Potency [11] | activity change, negative = inhibition [7] -20.4%

CN(C)C1CCN(C(=O)c2ccc(NC(=O)Nc3nc(N4CCOCC4)nc(N4CCOCC4)n3)cc2)CC1
active: Potency [1] 0.141 µM | Potency [2] 0.794 µM | Potency [3] 0.794 µM | Potency [4] 0.891 µM | Potency [8] 0.141 µM | Potency [6] 0.1 µM

O=C(O)c1cc(-c2ccccc2)nc2ccccc12
inactive: Potency [1] | Potency [2] | Potency [4] | Potency [5] | Potency [8] | Potency [9] | Potency [10] | Potency [11] | activity, negative = cell killing [12, 16] -26% | activity, negative = cell killing [12, 17] -24.8% | activity, negative = cell killing [12, 18] -23% | max response [14] -0.78% | outcome [15]
28.2 µM (active) and inactive: Potency [6]
50.1 µM (active) and inactive: Potency [3]

Cc1cccc(C)c1OCC(C)N (stereo not drawn)
inactive: Potency [1] | Potency [2] | Potency [3] | Potency [4] | Potency [5] | Potency [8] | Potency [9] | Potency [10] | Potency [11] | activity, negative = cell killing [12, 16] -9.46% | activity, negative = cell killing [12, 17] 4.9% | activity, negative = cell killing [12, 18] 3.32% | Potency [13]

O=C(NCCN1CCOCC1)c1ccc(Cl)cc1
inactive: Potency [1] | Potency [2] | Potency [3] | Potency [4] | Potency [5] | Potency [8] | Potency [9] | Potency [6] | Potency [10] | Potency [11] | activity, negative = cell killing [12, 16] -9.41% and -9.63% | activity, negative = cell killing [12, 17] -2.14% and -10.5% | activity, negative = cell killing [12, 18] -17.8% and -11.9% | Potency [13]

CN(C[C@@H]1COCCO1)S(=O)(=O)Nc1ccc2ccc3ncc(-c4cnn(C)c4)cc3c(=O)c2c1
inactive: Potency [1] | Potency [2] | Potency [4] | Potency [5] | Potency [8]
active: Potency [3] 12.6 µM | Potency [10] 20 µM

COc1cc2ncnc(Nc3ccc(F)c(Cl)c3)c2cc1OCCCN1CCOCC1
active: Potency [6] 10 µM | Potency ([12]; tumour line A) 5.62 µM | Potency ([12]; tumour line B) 17.8 µM | Potency ([12]; tumour line D) 8.91 µM | Potency [13] 20 µM
inactive: Potency [1] | Potency [2] | Potency [3] | Potency [4] | Potency [5] | Potency [8] | Potency [9] | Potency [11] | activity, negative = cell killing [12, 18] -12.4%

CC(=O)c1ccc(S(=O)(=O)NC(=O)NC2CCCCC2)cc1
inactive: Potency [1] | Potency [2] | Potency [3] | Potency [4] | Potency [5] | Potency [8] | Potency [9] | Potency [6] | Potency [10] | Potency [11] | activity, negative = cell killing [12, 16] -1.16% | activity, negative = cell killing [12, 17] 0.333% | activity, negative = cell killing [12, 19] -21.5% | activity, negative = cell killing [12, 18] -21% | Potency [13] | max response [14] -0.823% and -0.02% | outcome [15]

CCn1cc(C(=O)O)c(=O)c2ccc(C)nc21
inactive: Potency [1] | Potency [2] | Potency [3] | Potency [4] | Potency [5] | Potency [8] | Potency [6] | Potency [10] | Potency [11] | activity, negative = cell killing [12, 16] -0.634% | activity, negative = cell killing [12, 17] -3.73% | activity, negative = cell killing [12, 18] -15.1% | Potency [13] | outcome [15]

O=C1NC(=O)C(c2ccccc2)(c2ccccc2)N1
inactive: Potency [1] | Potency [2] | Potency [3] | Potency [4] | Potency [5] | Potency [8] | Potency [9] | Potency [6] | Potency [10] | Potency [11] | activity, negative = cell killing [12, 16] -5.12% | activity, negative = cell killing [12, 17] -12.9% | activity, negative = cell killing [12, 19] -29.6% | activity, negative = cell killing [12, 18] 10.5% | Potency [13] | max response [14] -3.01% and 3.12% and 2.23%

CC(=O)Oc1cc2c(s1)CCN(C(C(=O)C1CC1)c1ccccc1F)C2 (stereo not drawn)
inactive: Potency [1] | Potency [2] | Potency [3] | Potency [4] | Potency [5] | Potency [8] | Potency [9] | Potency [6] | Potency [10] | Potency [11] | activity, negative = cell killing [12, 16] 4.77% | activity, negative = cell killing [12, 17] -7.3% | activity, negative = cell killing [12, 19] -27.4% | Potency [13]
